Bioassay records as filed in PubChem BioAssay.
Rows were chosen to be rich in hits. Some 1.3% of all compounds tested hit in one or more screens of this group.
HTT prom inh: inhibits huntingtin promoter activity. HEK293 HTT promoter firefly luciferase reporter, 24 h. AID 1508623. Potency, µM (top dose mostly 57.5 µM), for the others: at the highest dose activity change, negative = inhibition, actives largely listed as inhibitors. 48,000 compounds, 0.93% hits; note: nearly all actives have a fitted effect of over 50% in size
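Luminescence was read after Dual-Glo reagent and a 10 min room-temperature incubation. Values were normalized to vehicle (0% activity) and zero RLU (-100% activity). Reporter HEK293 cells had been exposed to compounds (up to 57.5 uM final) for 24 h.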
HTT-AS act: HTT-AS promoter activation | HEK293 HTT-AS promoter firefly luciferase reporter, 24 h; response scale: percent change from vehicle, -100% = no light | Potency, µM (series often up to 57.5 µM), inactives show top-dose activity change, positive = activation, usual class: activators | 48,000 compounds, 0.24% hits | AID 1508624; note: nearly all actives have a fitted effect of over 55% in size
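Firefly luciferase readout (Dual-Glo, 10 min RT) after 24 h, 37 °C compound exposure (final up to 57.5 uM) of HEK293 reporter cells cultured 24 h beforehand; PTC124 at 50 uM final as control inhibitor; activity scaled vehicle 0%, zero RLU -100%.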
FH mod: Identification of activators of human fumarate hydratase by quantitative high-throughput screening. FH coupled MDH/diaphorase resazurin fluorescence, 15 min. Fumarate hydratase, mitochondrial (Homo sapiens), P07954. Potency, µM (highest dose often 79.9 µM), inactives show top-dose activity change, negative = inhibition, most hits filed as inhibitors. 54,000 compounds, 0.22% hits; note: % is set by controls: 0 for no effect and ±100 for the full control effect; the screen sought activators but most active calls are inhibition curves; nearly all actives have a fitted effect of over 45% in size
Target sequence (P07954 whole entry, looked up): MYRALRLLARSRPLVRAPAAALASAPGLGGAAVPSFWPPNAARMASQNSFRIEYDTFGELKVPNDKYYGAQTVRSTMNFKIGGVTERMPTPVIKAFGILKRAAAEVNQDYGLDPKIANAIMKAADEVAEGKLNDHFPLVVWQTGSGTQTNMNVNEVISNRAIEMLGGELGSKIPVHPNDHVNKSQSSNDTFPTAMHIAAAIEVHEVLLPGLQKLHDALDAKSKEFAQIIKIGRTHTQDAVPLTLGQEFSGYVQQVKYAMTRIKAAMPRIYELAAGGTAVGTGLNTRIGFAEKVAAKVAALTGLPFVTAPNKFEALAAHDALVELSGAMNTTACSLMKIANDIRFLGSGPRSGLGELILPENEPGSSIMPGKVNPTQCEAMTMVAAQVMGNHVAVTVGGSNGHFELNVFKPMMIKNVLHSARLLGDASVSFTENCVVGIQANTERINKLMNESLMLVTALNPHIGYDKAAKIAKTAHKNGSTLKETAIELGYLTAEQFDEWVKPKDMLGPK
* marks the source's active call; other numbers are inactive results; ? = inconclusive; . = not tested or not shown; ! = a repeat was not active; [ ] = another dose, or the depositor's remark. Calls come from the whole dose curve; as a rule, active = well fitted curve in the direction sought with a large enough effect; inconclusive = small, poorly fitted or top-dose-only effect, or another doubt; inactive = no such curve, though single readings can be large; an effect the other way counts as inactive or inconclusive. Potency is the fitted concentration of half-maximal effect.

SMILES | HTT prom inh | HTT-AS act | FH mod
COc1ccc2[nH]c(-c3ccccc3)c(CCN(C)C)c2c1 | . | . | 2%
COC(=O)[C@@]1(C)C(=O)C=C[C@]2(C)c3c(O)cc(C(C)C)cc3[C@H](O)[C@@H](OC(C)=O)C12 (stereo partly specified) | . | . | -1%[53.3 µM]
CC(=O)O[C@H]1C[C@]2(O)[C@@H]3CC[C@@H]4C[C@@H](O)CC[C@]4(C)[C@H]3CC[C@]2(C)[C@H]1c1ccc(=O)oc1 | . | . | 7%
O=C(Nc1nc2ccccc2s1)c1cccn(Cc2ccccc2)c1=O | ? | -41% | -4%
CNc1ccc2oc(C[C@H]3O[C@@]4(CC[C@H]3C)O[C@H](C(C)C(=O)c3ccc[nH]3)[C@H](C)C[C@H]4C)nc2c1C(=O)O (stereo partly specified) | . | . | -15%
CCN1C[C@@]2(COC)C3[C@@H](OC)C4[C@H]1C3([C@@H]1C[C@@]3(O)[C@H](OC(=O)c5ccccc5)[C@@H]1[C@]4(OC(C)=O)[C@@H](O)[C@@H]3OC)[C@H](OC)C[C@H]2O | . | . | -23%[53.3 µM]
CN(N=O)c1cc(O)ccc1O | . | . | 2.2µM*
O=C1OC(c2ccc(O)c(S(=O)(=O)O)c2)(c2ccc(O)c(S(=O)(=O)O)c2)c2c(Br)c(Br)c(Br)c(Br)c21 | -5% | 0% | 28µM*
CO/C1=C\C(C)=C\[C@@H](C)[C@@H](O)[C@@H](C)C/C(C)=C/C=C/[C@H](OC)[C@@H]([C@@H](C)[C@@H](O)[C@H](C)[C@@]2(O)C[C@@H](O)[C@H](C)[C@@H](C(C)C)O2)OC1=O | . | . | 3%[20.6 µM]
CC[C@@H]1[C@@H](C)O[C@@](O)([C@@H](C)[C@H](O)[C@H](C)[C@H]2OC(=O)C=CC=C[C@@H](C)[C@@H]([C@@H](C)[C@@H](O)[C@H](C)[C@@]3(O)C[C@H](O[C@H]4C[C@H](O)[C@H](O)[C@H](C)O4)[C@H](CC)[C@@H](C)O3)OC(=O)C=CC=C[C@@H]2C)C[C@H]1O[C@H]1C[C@H](O)[C@H](O)[C@H](C)O1 | ? | -94% | -3%[53.3 µM]
CCOC(=O)c1ccc(NC(=O)c2cccn(Cc3ccccc3F)c2=O)cc1 | 1.4µM* | -49% | 1%
CCOC(=O)c1ccc(NC(=O)c2cccn(Cc3ccc(C)cc3)c2=O)cc1 | -2% | -43% | -3%
N#C/C(=C/c1ccc(O)c(O)c1)C(N)=S | . | . | 13µM*!
C=C(CO)[C@@]12O[C@@H]1[C@@]1(C)C(=CC2=O)CC[C@@H](O)[C@@H]1C | . | . | 7%
O=C(Nc1ccc2c(c1)OCCO2)c1cccn(Cc2cccc(F)c2)c1=O | 0% | 7% | ?
CCCCCCC1C(=O)O[C@H](C)[C@H](NC(=O)c2cccc(NC=O)c2O)C(=O)O[C@@H](C)[C@@H]1OC(=O)CC(C)C (stereo partly specified) | . | . | -18%
CC(=O)c1ccc(NC(=O)c2sc3nc4c(cc3c2N)N2CCC4CC2)cc1 | -16% | -23% | -14%
Cc1cccc(Cn2cccc(C(=O)Nc3ccc(F)cc3F)c2=O)c1 | 28µM* | -34% | 2%
CC(=O)C1CCC2C3CCC4C[C@@H](O)CCC4(C)C3CCC12C (stereo partly specified) | . | . | -3%
Nc1c(C(=O)Nc2ccc(OC(F)(F)F)cc2)sc2nc3c(cc12)N1CCC3CC1 | 7.9µM* | -60% | -7%
C=CC(C)(O)CC/C=C(\C)C(=O)O[C@H]1[C@H](O)[C@@H](CO)O[C@@H](OC(=O)[C@]23CCC(C)(C)CC2C2=CCC4[C@@]5(C)CC[C@H](O[C@@H]6O[C@H](CO[C@@H]7OC[C@H](O)[C@H](O)[C@H]7O[C@@H]7OC[C@@H](O)[C@H](O)[C@H]7O)[C@@H](O)[C@H](O)[C@H]6O)C(C)(C)C5CC[C@@]4(C)[C@]2(C)CC3)[C@@H]1OC1OC(C)C(O[C@@H]2OC[C@@H](O)[C@H](O[C@@H]3OC[C@@H](O)[C@H](O)[C@H]3O)[C@H]2O)C(O)C1O (stereo partly specified) | . | . | -2%[13.5 µM]
CCCN1CCO[C@@H]2c3cc(O)ccc3OC[C@H]21 | . | . | 4%[53.3 µM]
C[C@]12CC[C@@H](O[C@@H]3O[C@H](CO)[C@@H](O)[C@H](O)[C@H]3O)C[C@@]1(O)CCC1C2CC[C@]2(C)[C@@H](C3=CC(=O)OC3)CC[C@]12O (stereo partly specified) | . | . | -7%[53.3 µM]
Cc1ccccc1Cn1cccc(C(=O)Nc2nc3ccccc3s2)c1=O | 0.32µM* | -82% | -6%
CS[C@]1(CO)C(=O)N2[C@H]3C(=CC=C[C@@H]3O)C[C@@]2(SC)C(=O)N1C | . | . | -2%[53.3 µM]
CCCN1CCc2cccc3c2[C@H]1Cc1ccc(O)c(O)c1-3 | . | . | 7.9µM*
